From PubChem BioAssay AID2057 (The Scripps Research Institute Molecular Screening Center, 2009)
Among all 320,000 compounds or so, about 2,100 (0.66%) were called active.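 Rule for the calls: active = inhibition above the mean inhibition of all tested compounds plus 3 SD, set per campaign (cut at about 40% in these data); inactive = the rest.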 Only a selection was taken, and actives are over-represented in it overall.

biological target: Induced myeloid leukemia cell differentiation protein Mcl-1 (Homo sapiens) (UniProt Q07820); assay: MCL1-BIM peptide interaction disruptors – biochemical, fluorescence polarization, primary screen (AID 2057); settings: GST-MCL1 / FITC-Bim-BH3 fluorescence polarization; at 10.9 µM; active compounds read high;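 note: 0% = DMSO wells and 100% = unlabeled Bim-BH3 peptide control; higher means more loss of mP so more displacement of Bim peptide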
Sequence (Q07820 whole entry, looked up): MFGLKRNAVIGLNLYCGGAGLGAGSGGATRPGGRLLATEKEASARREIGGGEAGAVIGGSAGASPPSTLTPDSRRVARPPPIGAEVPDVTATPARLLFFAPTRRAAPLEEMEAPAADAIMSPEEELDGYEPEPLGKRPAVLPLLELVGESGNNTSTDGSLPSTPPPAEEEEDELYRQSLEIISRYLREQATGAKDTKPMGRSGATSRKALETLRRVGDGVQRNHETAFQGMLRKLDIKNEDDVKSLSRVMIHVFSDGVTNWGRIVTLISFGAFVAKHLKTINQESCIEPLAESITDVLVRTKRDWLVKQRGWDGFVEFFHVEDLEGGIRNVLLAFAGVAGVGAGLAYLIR

SMILES | inhibition
O=C(NC(=S)Nc1ccc(S(=O)(=O)N2CCOCC2)cc1)c1ccccc1[N+](=O)[O-] | 14.4% (inactive)
COc1ccc(SCCN2CCN(CC(C)C)CCC2=O)cc1 | -4.27% (inactive)
COc1ccc(OC)c(NC(=O)CN(C)CCOc2ccc(Br)cc2)c1 | -19.6% (inactive)
Cc1ccc(C(=O)O)cc1-c1ccc(/C=C2\SC(=O)N(CC(=O)Nc3ccc4c(c3)OCO4)C2=O)o1 | 56.2% (active)
CC(=O)N1CCN(C(=O)c2cc(-c3ccc(C)o3)nc3ccccc23)CC1 | 7.28% (inactive)
Cc1cc(-c2csc(N)n2)c(C)n1Cc1ccccc1 | 6.96% (inactive)
CCc1nnc(SCc2cccc(F)c2)nc1CC | 0.71% (inactive)
CCOC(=O)c1ccccc1CN1C(=O)c2ccccc2S1(=O)=O | 3.41% (inactive)
CC(CC(=O)N1CCN(c2ccccc2)CC1)S(=O)(=O)c1ccc2c(c1)NC(=O)CS2 (stereo not drawn) | -2.69% (inactive)
CCOc1ccc(NC(=O)CCCCCN2C(=O)[C@@H]3Cc4ccccc4CN3C2=O)cc1 | 6.32% (inactive)
COC(=O)c1ccc(SCc2ccccc2)nc1 | 11.2% (inactive)
COC(=O)c1c(NC(=O)c2ccc(S(=O)(=O)N3CCOCC3)cc2)sc2c1CCN(C(C)C)C2 | -0.44% (inactive)
O=C(Nc1nccs1)c1cc(S(=O)(=O)N2CCOCC2)c(Cl)cc1Cl | 5.02% (inactive)
C=CCn1c(=S)[nH]c2scc(-c3ccco3)c2c1=O | 67.4% (active)
COc1ccccc1NC(=O)C[n+]1ccccc1 | -1.7% (inactive)
C=CCc1cccc(/C=N/NC(=O)COc2ccc(-n3cnnn3)cc2)c1O | 11.2% (inactive)
CCCC1=Nc2cc(C(=O)NCc3ccco3)ccc2Sc2ccccc21 | -1.97% (inactive)
CCCn1c(C2CCCN2c2nc(-c3ccc(OC)cc3)cs2)nc2ccccc21 (stereo not drawn) | 11.8% (inactive)
Cc1cc(N2C(=O)C(O)=C(C(=O)c3ccc(C)o3)C2c2ccc(OCc3ccccc3)cc2)no1 (stereo not drawn) | 10.4% (inactive)
Cc1cccc[n+]1CC(=O)c1ccccc1 | 9.96% (inactive)
CCCCn1c(N)c(N(CC(C)C)C(=O)c2ccc(-n3c(C)ccc3C)cc2)c(=O)[nH]c1=O | -0.69% (inactive)
CC(=O)N1c2ccc(S(=O)(=O)N3CCC(C(=O)NC4CCCCC4C)CC3)cc2CC1C (stereo not drawn) | 2% (inactive)
CNC(=O)N1c2ccccc2C=Cc2ccccc21 | -1.86% (inactive)
O=C1N[C@@H](Cc2ccccc2)C(=O)N2[C@@H]3N(S(=O)(=O)c4ccc(F)cc4)c4ccccc4[C@]3(Br)C[C@@H]12 | 8.03% (inactive)

SMILES | inhibition
CCC(C)(C)NC(=O)c1cc([N+](=O)[O-])ccc1N1CCCCC1 | -1.47% (inactive)
CSc1ncccc1C(=O)OCc1ccc(Br)cc1 | 4.52% (inactive)
O=C(N/N=C/c1cc(Cl)cc([N+](=O)[O-])c1O)C(O)(c1ccccc1)c1ccccc1 | 9.22% (inactive)
COc1ccc(NC(=O)C2=CC(c3ccc(OC)c(OC)c3)=NS(=O)(=O)N2C)cc1 | -1.75% (inactive)
COCCn1c(N)c(NCc2ccccc2)c(=O)[nH]c1=O | 73.5% (active)
Cc1cc(CNC(=O)C2CCC(=O)N(CCc3ccc(Cl)cc3)C2)no1 (stereo not drawn) | 2.34% (inactive)
COC(=O)C[n+]1cccc2ccccc21 | 195% (active)
Nc1cc(N)nc(SCC(=O)Nc2cccc(S(=O)(=O)N3CCCCC3)c2)n1 | -0.58% (inactive)
COc1ccc(-c2nc(CS(=O)CC(=O)NCc3ccccn3)c(C)o2)cc1 (stereo not drawn) | 111% (active)
O=C1c2ccccc2C(=O)N1c1cccc2ccccc12 | 2.1% (inactive)
Cc1ccsc1C(=O)NCCc1ccco1 | 7.13% (inactive)
CCN(CC(=O)NCC(=O)Nc1cccc(C)c1C)Cc1ccccc1 | -6.88% (inactive)
CCN(CC(=O)Nc1ccccc1C(F)(F)F)C(=O)CSCc1c(C)noc1C | -5.73% (inactive)
CC(Oc1ccccc1)C(=O)Nc1c2c(nn1-c1ccccc1)CS(=O)C2 (stereo not drawn) | 3.14% (inactive)
Cc1cccn2c(=O)c3cc(C(=O)NCC4CCCO4)c(=N)n(Cc4ccc(F)cc4)c3nc12 (stereo not drawn) | -4.4% (inactive)
COc1ccc(N2CC(C(=O)N[C@@H](C)C(=O)N3CCCCC3)CC2=O)cc1 (stereo partly drawn) | 3.6% (inactive)
CCOc1ccc(N(CC(=O)NCC2CCCO2)S(=O)(=O)c2ccc(C)cc2)cc1 (stereo not drawn) | -3.41% (inactive)
CCOC(=O)C1CCCN(C(=O)COc2ccc(N(C)S(=O)(=O)c3ccc(C)cc3)cc2)C1 (stereo not drawn) | -2.82% (inactive)
C[N+](C)(CCCCCC[N+](C)(C)CCCN1C(=O)c2cccc3cccc(c23)C1=O)CCCN1C(=O)c2cccc3cccc(c23)C1=O | -10.5% (inactive)
CC(C)(C)NC(=O)COC(=O)c1cc(Br)ccc1Cl | -2.96% (inactive)
CS(=O)(=O)N(CC(=O)N1CCN(c2ccc(F)cc2)CC1)C1CCCCC1 | -4.24% (inactive)
CCOP1(=O)C=C(C(C)(C)C)OC1c1ccc(F)cc1 (stereo not drawn) | -0.66% (inactive)
CCCC(C(=O)OCCN(CC)CC)(c1ccccc1)c1ccccc1 | -3.08% (inactive)
CC[C@]1(O)CC2CN(CCc3c([nH]c4ccccc34)[C@@](C(=O)OC)(c3cc4c(cc3OC)N(C=O)[C@H]3[C@@](O)(C(=O)OC)[C@H](OC(C)=O)[C@]5(CC)C=CCN6CC[C@]43[C@@H]65)C2)C1 (stereo partly drawn) | 20.2% (inactive)

SMILES | inhibition
O=c1[nH]c(=O)c2nc3ccccc3nc2[nH]1 | 40.2% (active)
C#CCNC(=O)[C@H](Cc1ccc(C(=O)c2ccccc2)cc1)NC(=O)OC(C)(C)C | -1.48% (inactive)
CCN(CC)C(=O)CC(c1ccc2c(c1)OCO2)c1c(OC)cc(OC)c2c(-c3ccccc3)cc(=O)oc12 (stereo not drawn) | 2.43% (inactive)
COC(=O)C1=C(Nc2ccc(C)cc2)C=C(C)C(C(=O)OC)C1c1ccc(F)cc1 (stereo not drawn) | -0.87% (inactive)
O=C(CCn1c(SCC(=O)c2ccccc2)nc2ccccc2c1=O)NCc1ccc(F)cc1 | 41.6% (active)
CCOC(=O)c1c(NC(=O)/C=C/c2ccco2)sc(C)c1C | -7.18% (inactive)
COc1ccc(CC(=O)Nc2c3c(nn2-c2cccc(Cl)c2)CS(=O)C3)cc1 (stereo not drawn) | -2.25% (inactive)
Cc1ccc2nc(COc3ccc(N(C)S(=O)(=O)c4ccccc4)cc3)cc(=O)n2c1 | 42% (active)
COc1ccc(Nc2ccc([N+](=O)[O-])cn2)cn1 | 48.7% (active)
O=C(CSc1ncccn1)N1CCCC1 | 9.67% (inactive)
COc1ccc(-c2nc(CS(=O)CC(=O)NCc3ccccc3)c(C)o2)cc1OC (stereo not drawn) | 9.71% (inactive)
COc1cc2c(cc1OC)C(C)N(S(=O)(=O)c1cnc(Cl)c(Cl)c1)CC2 (stereo not drawn) | 0.66% (inactive)
CCN(CC)CCNC(=O)c1sc2ncn(CC(=O)Nc3ccc(C)c(Cl)c3)c(=O)c2c1C | -4.53% (inactive)
COc1ccc(Cl)cc1NC(=O)CCS(=O)(=O)c1cc2c(cc1C)NC(=O)CO2 | 8.54% (inactive)
Cc1cc(NC(=O)CSc2nc3c(cc2C#N)CCCCC3)no1 | 2.25% (inactive)
Cn1c(-c2ccc(C(F)(F)F)cc2)cc2onc(-c3ccccc3)c2c1=O | 4.36% (inactive)
O=C(C1=C(O)C(=O)N(c2ncccn2)C1c1cccs1)c1ccco1 (stereo not drawn) | 117% (active)
Cc1cc(O)c(Sc2ccccc2)c(=O)o1 | 2.06% (inactive)
O=C(CNC(=O)C1COc2ccccc2O1)N/N=C/c1cc(Br)c(O)c(Br)c1 (stereo not drawn) | 10.8% (inactive)
CCOc1ccc(NC(=O)CN(C)C(=O)Cn2c(=O)cnc3ccccc32)cc1OCC | 3.26% (inactive)
Oc1ccc2ccccc2c1N=Nc1nccs1 | 61.4% (active)
CC(C)OC(=O)CN1C(=O)C(=O)c2ccccc21 | 3.82% (inactive)
C=CCNC(=O)CSc1nc2scc(-c3ccco3)c2c(=O)n1CC=C | -5.54% (inactive)
Cc1ccc(/C=C(\C#N)C(=O)Nc2cccc3ncccc23)o1 | 138% (active)

SMILES | inhibition
CCCN1CC=C2C(C#N)=C(N)C(C#N)(C#N)C(c3cc(OC)ccc3OC)C2C1 (stereo not drawn) | 68.3% (active)
CN(C(=O)COC(=O)CNC(=O)C12CC3CC(CC(C3)C1)C2)c1ccccc1 | -5.29% (inactive)
CCOc1ccc2nc(N3CCCN(C(=O)Nc4ccccc4C)CC3)c(C#N)cc2c1 | 48.6% (active)
O=C(c1ccc(F)c(S(=O)(=O)N2CCOCC2)c1)N(CCc1ccccc1)Cc1ccccc1 | 32.4% (inactive)
CC1=C(C(=O)OC(C)(C)C)C(c2ccc(Br)cc2)NC(=O)N1CCCC(=O)O (stereo not drawn) | 2.27% (inactive)
C=CCNc1nnc(SCC(=O)N2CCCCC2)c2ccccc12 | 120% (active)
CCOC(=O)c1cc(C#N)c(N2CCCCC2)nc1-c1ccccc1 | 2.02% (inactive)
Cc1cc(C)n(-c2nnc(C)n2NC(=O)c2cccc(Cl)c2)n1 | -1.3% (inactive)
CCN(CC(=O)NCc1cccs1)c1nnnn1-c1ccccc1 | 3.16% (inactive)
Cc1ccc(/C=N/NC(=O)COc2ccccc2-c2ccccc2)cc1 | 66.9% (active)
Cc1nc2nc(C)c(NS(=O)(=O)c3ccc(C(C)(C)C)cc3)c(=O)n2[nH]1 | 0.66% (inactive)
CCC(CC)c1nnc(NC(=O)/C=C/c2ccco2)s1 | -2.29% (inactive)
COCCn1c(N)c(N(Cc2ccccc2)C(=O)C2CCCCC2)c(=O)[nH]c1=O | 0.45% (inactive)
CCNc1nc(N)nc(-c2cc(Cl)ccc2OC)n1 | -1.8% (inactive)
Cc1[nH]c2ccccc2c1C(=O)CN1CCCC(C)C1 (stereo not drawn) | -7.18% (inactive)
COCc1c(N)c(C)nc(Cl)c1C#N | 8.83% (inactive)
Cn1cccc1/C=C1\SC(=O)N(CC(=O)Nc2ccc(F)cc2)C1=O | -0.64% (inactive)
CCOC(=O)N1CCN(C(=O)C(C)NC(=O)c2ccco2)CC1 (stereo not drawn) | -1.38% (inactive)
O=C(NCCCCc1ccccc1)C1CC(c2ccc([N+](=O)[O-])cc2)=NO1 (stereo not drawn) | 12.6% (inactive)
CSc1ccccc1-c1nnc(-c2ccc(Cl)cc2)o1 | -2.22% (inactive)
C/C(=N\NC(=O)c1ccoc1C)c1ccccc1O | 4.86% (inactive)
